Experimental findings from PubChem BioAssay (Tox21) are described below.

Several values for one entry are separate records, joined by “and”; a condition that tells them apart may be missing. Equal values may be shown once. Results filed as inconclusive are left out. More than one record can exist for a structure, and the calls need not agree. Activity calls are given as the source filed them. The call rests on the fitted dose curve; in most records, active means well fitted inhibition curve with a large enough effect in the repeat runs; inconclusive means weak or mixed curves; inactive means no such curve, though single readings can be large or run the other way.
Further: nearly all actives have a fitted effect of over 50% in size.
On the % scale 0 is the no-effect control and ±100 the full control effect; potency means the concentration at half of the fitted maximal effect.

Cytochrome P450 2C9 (Homo sapiens), sequence (P11712 whole entry, looked up): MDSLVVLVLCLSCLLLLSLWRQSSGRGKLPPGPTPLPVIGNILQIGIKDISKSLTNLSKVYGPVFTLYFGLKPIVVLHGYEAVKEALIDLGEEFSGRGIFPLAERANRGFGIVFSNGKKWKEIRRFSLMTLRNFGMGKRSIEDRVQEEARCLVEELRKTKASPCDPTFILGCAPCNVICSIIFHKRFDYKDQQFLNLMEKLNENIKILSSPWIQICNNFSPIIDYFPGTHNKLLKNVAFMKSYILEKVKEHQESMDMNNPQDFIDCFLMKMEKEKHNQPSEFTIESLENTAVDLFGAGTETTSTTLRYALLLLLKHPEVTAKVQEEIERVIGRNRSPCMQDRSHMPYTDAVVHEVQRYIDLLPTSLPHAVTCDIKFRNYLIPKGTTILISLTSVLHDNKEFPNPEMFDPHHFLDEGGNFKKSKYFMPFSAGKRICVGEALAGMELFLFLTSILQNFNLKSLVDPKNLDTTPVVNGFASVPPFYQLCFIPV

The target in the first assay is Cytochrome P450 2C9 (Homo sapiens) (UniProt P11712). Description: Cytochrome P450 Family 2 Subfamily C Member 9 (CYP2C9) small molecule antagonists: luciferase reporter qHTS assay (AID 1671198). Particulars: P450-Glo CYP2C9 enzyme assay, luciferin luminescence; series mostly up to 115 µM; activity change, negative = inhibition: at the top concentration. In short, it runs like this:
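Enzyme-substrate mix preincubated with compound 10 min at room temperature; reaction started with NADPH regeneration solution, 1 h 37C. Luminescent luciferin product read after 20 min detection reagent.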
A general note: A reporter such as luciferase makes a cellular process visible.
Take `CCOc1ccc(C(=O)OCCN(CC)CC)cc1`: the “activity change, negative = inhibition” value was 6.97% [at 53 µM] (inactive).

With `CCCCCCOC(=O)CCCCC(=O)OCCCCCC`, the Potency is 31.7 µM (active).

In the case of `CC1(C)C(O)C(C)(C)C1O` (centres undefined), the “activity change, negative = inhibition” value was -1.42% (inactive).

As for `Cc1[nH]c(=O)c(C#N)cc1-c1ccc2nccn2c1`, the “activity change, negative = inhibition” value was -8.54% [at 53 µM] (inactive).

For `CCCCCCCCCCCCCC=O`, the activity change, negative = inhibition was -9.33% [at 10.5 µM] (inactive).

Regarding `CN1CC(=O)NC1=N`, the “activity change, negative = inhibition” value was 1.62% [at 53 µM] (inactive).

As for `CCCCCOC(=O)CCCCC`, the “activity change, negative = inhibition” value is -5.86% (inactive).

`CC/C=C\CC/C=C/CO`: the “activity change, negative = inhibition” value was -9.25% (inactive).

Take `CC(C)(c1ccc(O)cc1)c1ccc(O)cc1`: the Potency is 35.2 µM (active) and 28.8 µM (active).

Turning to `C[C@@H]1CCN(C(=O)[C@H](CCCN=C(N)N)NS(=O)(=O)c2cccc3c2NC[C@H](C)C3)[C@@H](C(=O)O)C1`, the “activity change, negative = inhibition” value was -6.14% [at 53 µM] (inactive).

For `CC(C)=CCCC(C)CC(=O)O` (centres undefined), the Potency is 63.3 µM (active).

For `CCCC(=O)O[C@]1(C(=O)CO)CC[C@H]2[C@@H]3CCC4=CC(=O)CC[C@]4(C)[C@H]3[C@@H](O)C[C@@]21C`, the “activity change, negative = inhibition” value was -19.5% [at 53 µM] (inactive).

`CCC(C)S` (centres undefined): the activity change, negative = inhibition is -9.04% [at 4.07 µM] (inactive).

`COc1cc(C(=O)N2CCCCCCC2)cc(OC)c1OC`: the “activity change, negative = inhibition” value was -17% [at 53 µM] (inactive).

In the case of `c1cnc(N2CCN(Cc3ccc4c(c3)OCO4)CC2)nc1`, the Potency was 15.5 µM (active).

Consider `CN(C)CCCNCCCN(C)C`, for which the “activity change, negative = inhibition” value was -3.26% (inactive).

On to `CCOC(=O)Nc1ccc(NCc2ccc(F)cc2)nc1N`, for which the Potency was 6.17 µM (active).

As to `CC(C)CNCC(C)C`, the “activity change, negative = inhibition” value was -2.83% (inactive).

For the compound `C=CCOCC(CC)(CO)COCC=C`, the Potency is 25.2 µM (active).

For `CCSC(=O)N(CC(C)C)CC(C)C`, the “activity change, negative = inhibition” value was -9.93% (inactive).

For `N[C@H]1CN(c2c(F)cc3c(=O)c(C(=O)O)cn(C4C[C@H]4F)c3c2Cl)CC12CC2` (some centres undefined), the “activity change, negative = inhibition” value was 2.15% [at 53 µM] (inactive).

Take `NS(=O)(=O)c1cc(C(=O)NN2C[C@H]3[C@H]4CCC(C4)[C@H]3C2)ccc1Cl`: the “activity change, negative = inhibition” value was -15.5% [at 53 µM] (inactive).

For `CC(NC(CCc1ccccc1)C(=O)O)C(=O)N1C(=O)N(C)CC1C(=O)O` (centres undefined), the “activity change, negative = inhibition” value is -2.79% [at 53 µM] (inactive).

As to `CC(C)NC(=O)NC(C)C`, the “activity change, negative = inhibition” value was 0.136% (inactive).

`CCCN1CCCC[C@H]1C(=O)Nc1c(C)cccc1C`: the “activity change, negative = inhibition” value was -1.64% [at 53 µM] (inactive).

Consider `NS(=O)(=O)c1ccccc1Cl`, for which the “activity change, negative = inhibition” value was -7.7% (inactive).

As for `O=C1NC(=O)[C@@]2(CCOc3ccc(F)cc32)N1`, the “activity change, negative = inhibition” value is -5.33% [at 53 µM] (inactive).

For the compound `Nc1nc2c(ncn2COC(CO)CO)c(=O)[nH]1`, the “activity change, negative = inhibition” value is 14.8% [at 53 µM] (inactive).

Turning to `CCOC(=O)[C@H](CCc1ccccc1)N[C@@H](C)C(=O)N1[C@H](C(=O)O)C[C@@H]2CCC[C@@H]21`, the “activity change, negative = inhibition” value was -9.31% [at 53 µM] (inactive).

In the case of `CC(C)(C)c1ccc(O)c(O)c1`, the Potency was 61.5 µM (active).

In the case of `COC(=O)c1ccc(C)cc1C1=NC(C)(C(C)C)C(=O)N1` (centres undefined), the “activity change, negative = inhibition” value was -13.8% (inactive).

For the compound `C=C[Si](OC(=C)C)(OC(=C)C)OC(=C)C`, the “activity change, negative = inhibition” value was -17.3% (inactive).

Take `CCC(=O)OC(C)c1ccccc1` (centres undefined): the “activity change, negative = inhibition” value was -4.32% (inactive).

Turning to `CC(C(=O)O)c1ccc(CC2CCCC2=O)cc1` (centres undefined), the “activity change, negative = inhibition” value was 5.05% [at 53 µM] (inactive).

The target of a further assay is Cytochrome P450 1A2 (Homo sapiens) (UniProt P05177). Description: Cytochrome P450 Family 1 Subfamily A Member 2 (CYP1A2) small molecule antagonists: luciferase reporter qHTS assay (AID 1671199). The settings on record: P450-Glo CYP1A2 enzyme, luciferin luminescence, 1 h; series mostly up to 53 µM; activity change, negative = inhibition: at the top concentration. In short, it runs like this: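 Enzymatic CYP1A2 assay, human, luminescent: 10 min compound–enzyme–substrate preincubation, 1 h NADPH-dependent turnover, 20 min detection step, room temperature throughout. Reduced light indicates lower CYP1A2 activity.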
Cytochrome P450 1A2 (Homo sapiens), sequence (P05177 whole entry, looked up): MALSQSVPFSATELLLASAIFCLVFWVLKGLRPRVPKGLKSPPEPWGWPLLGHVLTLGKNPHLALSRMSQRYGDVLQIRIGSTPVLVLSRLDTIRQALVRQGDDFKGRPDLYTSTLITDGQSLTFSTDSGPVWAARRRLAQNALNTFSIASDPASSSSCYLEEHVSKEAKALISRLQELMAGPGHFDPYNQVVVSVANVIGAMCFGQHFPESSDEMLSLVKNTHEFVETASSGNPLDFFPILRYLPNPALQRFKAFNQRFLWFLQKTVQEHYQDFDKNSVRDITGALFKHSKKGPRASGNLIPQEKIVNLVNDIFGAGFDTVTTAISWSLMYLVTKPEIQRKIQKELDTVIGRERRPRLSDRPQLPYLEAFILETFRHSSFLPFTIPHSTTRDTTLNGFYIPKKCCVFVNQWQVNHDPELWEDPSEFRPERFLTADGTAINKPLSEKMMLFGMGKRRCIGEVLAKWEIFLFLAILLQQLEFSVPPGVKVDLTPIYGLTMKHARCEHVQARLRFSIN
As to `CCOc1ccc(C(=O)OCCN(CC)CC)cc1`, the Potency is 27.5 µM (active).

`CCCCCCOC(=O)CCCCC(=O)OCCCCCC`: the “activity change, negative = inhibition” value is -31.3% [at 115 µM] (inactive).

`CC1(C)C(O)C(C)(C)C1O` (centres undefined): the “activity change, negative = inhibition” value is -10.5% [at 115 µM] (inactive).

For the compound `Cc1[nH]c(=O)c(C#N)cc1-c1ccc2nccn2c1`, the “activity change, negative = inhibition” value was 12.9% (inactive).

On to `CN1CC(=O)NC1=N`, for which the “activity change, negative = inhibition” value was -18.3% (inactive).

For the compound `CCCCCOC(=O)CCCCC`, the “activity change, negative = inhibition” value was -14.4% [at 115 µM] (inactive).

`CC(C)(c1ccc(O)cc1)c1ccc(O)cc1`: the Potency result was “inactive and 57.4 µM (active)”.

As for `C[C@@H]1CCN(C(=O)[C@H](CCCN=C(N)N)NS(=O)(=O)c2cccc3c2NC[C@H](C)C3)[C@@H](C(=O)O)C1`, the “activity change, negative = inhibition” value is -11.4% (inactive).

For `CCCC(=O)O[C@]1(C(=O)CO)CC[C@H]2[C@@H]3CCC4=CC(=O)CC[C@]4(C)[C@H]3[C@@H](O)C[C@@]21C`, the “activity change, negative = inhibition” value was 7.84% (inactive).

As for `COc1cc(C(=O)N2CCCCCCC2)cc(OC)c1OC`, the “activity change, negative = inhibition” value was -14.1% (inactive).

With `c1cnc(N2CCN(Cc3ccc4c(c3)OCO4)CC2)nc1`, the Potency is 4.07 µM (active).

For `CN(C)CCCNCCCN(C)C`, the “activity change, negative = inhibition” value is -14.8% [at 115 µM] (inactive).

Take `CCOC(=O)Nc1ccc(NCc2ccc(F)cc2)nc1N`: the “activity change, negative = inhibition” value was -23.5% (inactive).

As to `CC(C)CNCC(C)C`, the “activity change, negative = inhibition” value was -19.7% [at 115 µM] (inactive).

Take `C=CCOCC(CC)(CO)COCC=C`: the Potency was 28.3 µM (active).

As for `CCSC(=O)N(CC(C)C)CC(C)C`, the “activity change, negative = inhibition” value is -13.4% [at 115 µM] (inactive).

For the compound `N[C@H]1CN(c2c(F)cc3c(=O)c(C(=O)O)cn(C4C[C@H]4F)c3c2Cl)CC12CC2` (some centres undefined), the “activity change, negative = inhibition” value was 12.7% (inactive).

In the case of `NS(=O)(=O)c1cc(C(=O)NN2C[C@H]3[C@H]4CCC(C4)[C@H]3C2)ccc1Cl`, the “activity change, negative = inhibition” value was 5.88% (inactive).

With `CC(NC(CCc1ccccc1)C(=O)O)C(=O)N1C(=O)N(C)CC1C(=O)O` (centres undefined), the “activity change, negative = inhibition” value is 5.97% (inactive).

As to `CC(C)NC(=O)NC(C)C`, the “activity change, negative = inhibition” value is -10.4% [at 115 µM] (inactive).

Turning to `CCCN1CCCC[C@H]1C(=O)Nc1c(C)cccc1C`, the “activity change, negative = inhibition” value is -18.7% (inactive).

With `NS(=O)(=O)c1ccccc1Cl`, the “activity change, negative = inhibition” value is -14.2% [at 115 µM] (inactive).

As for `O=C1NC(=O)[C@@]2(CCOc3ccc(F)cc32)N1`, the “activity change, negative = inhibition” value is -2.49% (inactive).

For `Nc1nc2c(ncn2COC(CO)CO)c(=O)[nH]1`, the “activity change, negative = inhibition” value was 12.8% (inactive).

`CCOC(=O)[C@H](CCc1ccccc1)N[C@@H](C)C(=O)N1[C@H](C(=O)O)C[C@@H]2CCC[C@@H]21`: the “activity change, negative = inhibition” value was -7.39% (inactive).

Take `CC(C)(C)c1ccc(O)c(O)c1`: the Potency was 41.1 µM (active).

With `COC(=O)c1ccc(C)cc1C1=NC(C)(C(C)C)C(=O)N1` (centres undefined), the “activity change, negative = inhibition” value is -18.9% [at 115 µM] (inactive).

In the case of `C=C[Si](OC(=C)C)(OC(=C)C)OC(=C)C`, the “activity change, negative = inhibition” value is -18.7% [at 115 µM] (inactive).

In the case of `CCC(=O)OC(C)c1ccccc1` (centres undefined), the “activity change, negative = inhibition” value is -24.5% [at 115 µM] (inactive).

For the compound `CC(C(=O)O)c1ccc(CC2CCCC2=O)cc1` (centres undefined), the “activity change, negative = inhibition” value is 17.9% (inactive).
